M18AAP inhibitor: PfM18AAP enzyme inhibition; recombinant PfM18AAP, H-Glu-NHMec fluorogenic cleavage; inhibition, % at 7.35 µM; hit rate 1.2% among 290,000;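 active = inhibition above the campaign mean inhibition over all tested compounds plus 3 SD, cut at about 28% in these data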
Rin1-Abl PPI inh: human Rin1-Abl interaction inhibition; TR-FRET Rin1/Abl binding, biochemical; inhibition, % at 7.35 µM; hit rate 0.4% among 360,000; AID 588664; in the data active = inhibition above about 5%, passing the limit was not always enough
Calb FLC: C. albicans growth modulation with fluconazole; growth inhibition, % (concentration not given with the values); C. albicans CaCi-2 (fluconazole-resistant clinical isolate) + fluconazole, Alamar Blue growth, 48 h; hit rate 0.57% among 300,000; AID 1979;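 active = growth inhibition above about 58% in most replicates, limit read from the data, passing the limit was not always enough; inconclusive = exactly half the replicates above a set limit; inactive = most replicates below a set limit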;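 note: all wells also contain fluconazole at 8 µg/ml as a sub-toxic cotreatment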
Fh CTSL1 inh: cathepsin L1 inhibition, PFM18AAP counter-screen; inhibition, % at 5.96 µM; hit rate 0.49% among 300,000; AID 1906; recombinant F. hepatica cathepsin L1, Z-Leu-Arg-MCA fluorescence;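 active = inhibition above the mean of all tested compounds plus 3 SD, set per screening campaign, cut at about 17% in these data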
A number is an active result; – = inactive; ? = inconclusive; · = no result given. Rows were chosen to be rich in hits. Some 2.1% of all compounds tested hit in one or more screens of this group.

SMILES	M18AAP inhibitor	Rin1-Abl PPI inh	Calb FLC	Fh CTSL1 inh
COC(=O)c1sc2cc(=O)n(-c3cccc(C(F)(F)F)c3)nc2c1O	31.1	–	–	–
O=C(N/C(=C/c1cccnc1)C(=O)N1CCCCCC1)c1cccc(Br)c1	–	–	–	–
Cc1ccc(C(=O)NC(=S)NNC(=O)COc2ccc([N+](=O)[O-])cc2)cc1	–	–	–	–
COC(=O)C1CCN(Cc2c(C(=O)N3C[C@@H](C)O[C@@H](C)C3)nc3ccc(Cl)cn23)CC1	–	–	87	–
Cc1nnc(NC(=O)c2c(-c3ccccc3Cl)noc2C)s1	–	–	83	–
COc1cccc(NC(=O)c2ccccc2N2C(=O)C3C4C=CC(C4)C3C2=O)c1 (centres undefined)	–	–	–	–
Cc1ccc(NC(=S)NNc2ncc(C(F)(F)F)cc2Cl)c(C)c1	28	–	–	–
O=[N+]([O-])c1ccc2cn(C3OC(CO)C(O)C3O)nc2c1 (centres undefined)	·	–	·	·
CCCCCc1ccc(OCCCC[n+]2ccccc2)c(CCCCC)c1	–	–	100	–
COC(=O)CN(C#N)c1nc(NC(C)C)nc(OC)n1	–	–	–	80
Clc1cccc(Cl)c1CNCCCSc1ncccn1	–	–	–	–
OC(CNC1CCCCC1)COCCOc1ccc(Br)cc1 (centres undefined)	–	–	–	–
O=c1[nH]c(N2CCOCC2)cc2ccccc12	·	–	–	56
Nc1ccc(N2CCN(c3cccc(Cl)c3)CC2)cc1	–	–	101.3	–
CC(=O)c1ccc(Nc2nc(C(N)CC(C)C)cs2)cc1 (centres undefined)	·	–	·	·
OCCN(Cc1ccccc1)Cc1cccc(F)c1	–	–	–	–
CCCC(=O)NC(=S)NNC(=O)c1ccc([N+](=O)[O-])cc1	–	–	76	–
O=C(N/N=C\c1ccc(-c2ccc([N+](=O)[O-])cc2)o1)c1ccc2c(c1)OCO2	–	–	–	–
CCOC(=O)C1CCN(Cc2cc(C(C)C)c(O)c(C(C)C)c2)CC1	–	–	–	–
O=C(NCc1ccc(F)cc1)c1ccc(CS(=O)(=O)Cc2ccccc2F)o1	–	–	95	–
COc1ccc(CCNC(=O)c2ccc(OC)c(OC)c2)cc1OC	–	–	–	–
CC1CCN(C(=O)Cn2c3ccccc3c3nc4n(c(=O)c32)CCS4)CC1	–	–	91	–
COCCCN1C(=O)C(=O)/C(=C(/O)c2ccc(OCC(C)C)cc2C)C1c1cccnc1 (centres undefined)	–	–	106	–
CC1(c2ccccc2)NC(=O)N(CC(=O)Nc2ccccc2N2CCCCC2)C1=O (centres undefined)	·	–	–	–
O=C(CCS(=O)(=O)c1cccc2nsnc12)N1CCN(C(=O)c2ccco2)CC1	–	–	57	–
SMILES	M18AAP inhibitor	Rin1-Abl PPI inh	Calb FLC	Fh CTSL1 inh
CCN1C(=O)[C@@H]2Cc3c([nH]c4ccccc34)C(c3ccc(OC)cc3)N2C1=S (some centres undefined)	–	–	–	–
CC(C)CCNC(=O)NC(=O)COC(=O)CNC(=O)C1CCCCC1	–	–	–	26
COC(=O)CN(C#N)c1nc(OC)nc(N(C)C)n1	–	–	–	40
S=c1[nH]nc(-c2ccncc2)n1/N=C/C=C/c1ccco1	31	–	–	–
Cc1cccc(NC(=O)CN2CCN(C(=O)CN3C(=O)NC4(CC(C)CC(C)(C)C4)C3=O)CC2)c1C (centres undefined)	·	–	·	·
CCC(c1nc2ccccc2c(=O)n1CCN1CCOCC1)N1C(=O)c2ccccc2C1=O (centres undefined)	–	–	–	–
COc1ccc(C2C(C#N)=C(N)Oc3c2ccc2cccnc32)cc1OC (centres undefined)	–	–	93	–
CN(C)c1ccc2nc3ccc(=O)cc-3sc2c1	·	14	·	·
O=C(COC(=O)c1ccccc1NC(=O)c1ccccc1)c1cccc([N+](=O)[O-])c1	–	–	–	–
O=C(/C=C/c1ccncc1)c1ccc2c(c1)OCCO2	–	–	67	–
COc1cccc(NC(=O)COC(=O)CNC(=O)C2CCCCC2)c1	·	–	·	·
Cc1ccc2nc(N3CC(=O)Nc4ccccc43)nc(-c3ccccc3)c2c1	–	–	·	–
O=C1C=C(O)c2c(O)cc(O)c(O)c2C1=O	·	58	–	–
Cc1ccccc1N=C(NO)c1nonc1N	29	–	–	–
Cn1c(=O)c(C(=O)NCCCc2ccccc2)c(O)c2ccccc21	–	–	–	·
C[N+]1(CC(=O)OC2CCCCCCCCCCC2)CCCC1	–	–	99	–
Cc1cccc(NC2=NC(=S)N(c3cccc(C(=O)O)c3)C23CCCCC3)c1	–	–	103.7	–
CC(C)NC(=O)C1(C)CCCN1C(=O)c1cc(C#N)cs1 (centres undefined)	·	–	·	·
COc1ccc(O)c(/C=N/NC(=O)c2c(C)nnn2-c2nonc2N)c1	–	–	63	–
O=C(Oc1cc2oc(=O)cc(-c3ccccc3)c2cc1Cl)C1CCCCC1	–	–	77	–
CCOc1ccccc1NC(=O)NCc1ccco1	–	–	–	–
O=C(Nc1nonc1NC(=O)c1cccs1)c1cccs1	–	–	85	–
NN(Cc1ccccc1)C(=S)Nc1ccc(Cl)c(Cl)c1	30	–	–	–
CCCn1c(N)c(C(=O)COC(=O)c2c(C)noc2C)c(=O)n(C)c1=O	–	–	100	–
CCOC(=O)C(=NC1CCS(=O)(=O)C1)NNc1ccccc1Cl (centres undefined)	–	–	–	–
SMILES	M18AAP inhibitor	Rin1-Abl PPI inh	Calb FLC	Fh CTSL1 inh
COc1cccc(NC(=O)Cn2c3ccc(F)cc3c3nc4n(c(=O)c32)CCCS4)c1	–	–	–	–
CC1CCN(C(=O)Cn2nnc(-c3ccc(N)cc3)n2)CC1	–	–	–	–
O=C(CNc1cc(S(=O)(=O)N2CCOCC2)ccc1NCC1CCCO1)Nc1cccc(F)c1 (centres undefined)	29	–	–	–
O=C(CCc1nnc(CCCc2ccccc2)o1)NCC(F)(F)F	–	–	–	–
Cc1ccc(/C=C(\NC(=O)c2ccccc2)C(=O)OCc2ccccc2)cc1	–	–	–	22
COc1ccc(C2NCCc3c2[nH]c2ccccc32)cc1CN1CCc2cc(OC)c(OC)cc2C1C (centres undefined)	–	7.3	–	·
N#CCC(=O)Nc1ccc(C(=O)Nc2cccc(S(=O)(=O)N3CCCC3)c2)cc1	·	–	·	·
Clc1ccc(CNc2ccc(CNc3ncn[nH]3)cc2)c(Cl)c1	28.4	–	–	–
C=CCn1c(C)cc(C(=O)CSc2nc(N)cc(N)n2)c1C	–	–	108	–
Brc1cccc(-c2cnco2)c1	–	–	–	18
COc1ccc(NC(C)=O)cc1S(=O)(=O)N1CC=C(c2ccccc2)CC1	·	–	·	·
CCc1ccccc1NC(=O)CCNS(=O)(=O)c1ccc2c(c1)CCC(=O)N2	–	–	–	–
Cc1cc(C)nc(Nc2ccc(N3CCCC3)cc2)n1	–	–	–	17
Cc1ccc2nc(-c3ccc(NC(=S)NC4CC(C)(C)NC(C)(C)C4)cc3)sc2c1	–	–	74	–
